# Laboratory results taken from PubChem BioAssay (NCI).
# The panel holds about 83,000 compounds, 20% with a hit somewhere; the sample as a whole holds those more often.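 Cells were grown in 96-well plates and exposed to the test compound at a single concentration for 48 hours; results are reported as percent growth, with values below 10 considered active.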 Values without a mark were called inactive. The source made the active and inactive calls.
# Assays:
# Assay in all cases: NCI-60 one-dose screen, 48 h (100 = growth as untreated, 0 = no growth, -100 = all killed)
# Conditions in all cases: 10 µM unless noted
# HT29 colon = system: HT29 colon
# SNB-75 CNS = system: SNB-75 CNS
# U251 CNS = system: U251 CNS
# PC-3 prostate = system: PC-3 prostate
# SK-MEL-5 melanoma = system: SK-MEL-5 melanoma
# UACC-62 melanoma = system: UACC-62 melanoma
# LOX IMVI melanoma = system: LOX IMVI melanoma
# SK-MEL-28 melanoma = system: SK-MEL-28 melanoma
# SK-MEL-2 melanoma = system: SK-MEL-2 melanoma
# EKVX NSCLC = system: EKVX NSCLC
# SN12C renal = system: SN12C renal
# UO-31 renal = system: UO-31 renal
# TK-10 renal = system: TK-10 renal
# ACHN renal = system: ACHN renal
# A498 renal = system: A498 renal
# MOLT-4 leukemia = system: MOLT-4 leukemia
# SR leukemia = system: SR leukemia
# SNB-19 CNS = system: SNB-19 CNS
# CAKI-1 renal = system: CAKI-1 renal
# CCRF-CEM leukemia = system: CCRF-CEM leukemia
Structure (SMILES),growth (HT29 colon),growth (SNB-75 CNS),growth (U251 CNS),growth (PC-3 prostate),growth (SK-MEL-5 melanoma),growth (UACC-62 melanoma),growth (LOX IMVI melanoma),growth (SK-MEL-28 melanoma),growth (SK-MEL-2 melanoma),growth (EKVX NSCLC),growth (SN12C renal),growth (UO-31 renal),growth (TK-10 renal),growth (ACHN renal),growth (A498 renal),growth (MOLT-4 leukemia),growth (SR leukemia),growth (SNB-19 CNS),growth (CAKI-1 renal),growth (CCRF-CEM leukemia)
CCc1[nH]nc(-c2ccc(OC)cc2)c1-c1ccccc1OCCN(CC)CC,85.9%,60.4%,96%,76%,85.2%,106%,80.2%,107%,95.5%,94.5%,96.5%,67.3%,109%,98.5%,80.7%,85.8%,62.7%,–,–,–
O=C(O)c1ccc(NC(=O)c2ccc(Nc3ccnc(C(F)(F)F)c3)cc2)cc1,109%,98.7%,–,99.4%,101%,107%,–,106%,–,–,104%,84.5%,105%,98.9%,105%,94.5%,90%,99.7%,108%,120%
COc1ccc(/C=N/NC(=O)c2ccc(S(C)(=O)=O)cc2)cc1OC,97.9%,85.9%,–,88.5%,97.9%,92.7%,102%,109%,91%,103%,98.3%,90.8%,96.9%,102%,94.6%,65.9%,92.5%,97.3%,89%,103%
COc1ccc2nc3cc(Cl)ccc3c(N3CCN(c4ccnc(Nc5ccc(F)cc5)n4)CC3)c2c1,83.3%,69.1%,–,67.3%,–,77.4%,–,104%,–,–,71.5%,56%,66.1%,62.5%,51.1%,20%,43.2%,82.4%,72%,38.1%
O=C(Nc1ccc(Cl)cc1)Nc1ccc(Nc2nncc3ccccc23)cc1,32.4%,46.3%,18.3%,1.46% (active),7.12% (active),13.4%,33.6%,44.1%,18.9%,20.6%,26.4%,19%,32%,22.4%,24.5%,-1.61% (active),17.5%,–,20.6%,13.1%
O=C(O)c1ccc(NC(=O)c2cccc(Nc3ccnc(C(F)(F)F)c3)c2)cc1,106%,105%,–,105%,101%,108%,–,110%,–,–,106%,82%,97.8%,103%,106%,93.4%,86.1%,106%,95.1%,94.8%
Cc1cc(C(C)(C)c2cc(C)c(O)c(CN(C)C)c2)cc(CN(C)C)c1O,76.3%,90.1%,67.8%,80%,85.8%,75.5%,81.8%,79.2%,101%,92.3%,96.3%,59.4%,94.2%,86.2%,69.5%,–,74.8%,–,79.6%,100%
COc1ccc(-c2csc(NC(=O)c3cc(OC)c(OC)c(OC)c3)n2)cc1,110%,102%,–,90.9%,98.5%,89%,–,101%,–,–,98.7%,89.3%,–,107%,92.2%,103%,95.8%,94%,94.1%,105%
c1ccc(N2CCN(c3nncc4ccccc34)CC2)nc1,98.2%,105%,96.9%,101%,97.5%,99.6%,97.5%,108%,103%,110%,102%,96%,105%,115%,97.8%,106%,103%,–,109%,102%
Cc1cccc(Cl)c1NC(=O)c1ccc2nc(NC(=O)NC3CC(C)(C)NC(C)(C)C3)sc2c1,59.3%,-18.9% (active),–,–,91.7%,107%,63.9%,116%,121%,94.5%,56.5%,88.7%,80.2%,94.9%,89%,70%,95.6%,93.6%,92%,87.7%
CCCCOc1ccc(C(C)(C)c2ccc(OCCCC)cc2)cc1,102%,97.6%,–,99.9%,–,106%,101%,107%,96.9%,143%,100%,80.5%,107%,–,126%,99.7%,92.6%,108%,–,97.7%
CCN(CC)c1ccc(CN(CC(=O)c2ccc(Cl)c(Cl)c2)Cc2ccccc2)cc1,105%,93%,103%,83%,97.9%,90.9%,94.3%,110%,96.9%,108%,101%,81.9%,117%,107%,92.1%,–,88.3%,–,92.3%,97.8%
CCN1CCN(c2cc(-c3cn[nH]c3-c3cc(C)cc(OC)c3)nc(-c3cccnc3)n2)CC1,33.4%,75.9%,48.3%,100%,81.9%,102%,56.7%,87.4%,93.6%,106%,85%,45.8%,105%,73.7%,15.1%,–,7.69% (active),–,73.7%,84.5%
O=c1[nH]c(Cl)nc2c1cnn2-c1ccccc1,64.4%,82.9%,100%,76.6%,96.5%,67.6%,71.7%,70.7%,103%,93.7%,97.4%,73.2%,–,101%,84.1%,47.6%,32.1%,–,61.6%,40.9%
Cc1cc2c(cc1C)Nc1sc(NC(=O)CN3CCN(C)CC3)nc1C(=O)N2,99.8%,104%,–,101%,–,105%,–,108%,–,–,103%,94.3%,99.9%,111%,102%,87.4%,79%,96.6%,106%,98.3%
COc1ccc(Cn2c(NCCCN(C)C)nc(=O)n(Cc3ccc(F)cc3)c2=O)cc1,95.9%,81.4%,–,80.3%,97.8%,97%,–,100%,–,–,95.4%,63.6%,110%,105%,95.6%,84.9%,83.5%,104%,83.1%,114%
COc1ccc(C(=O)Nc2nc(-c3ccc(Cl)cc3)cs2)cc1,114%,98.7%,–,98.3%,98.9%,102%,–,101%,–,–,101%,89.4%,122%,94.4%,91.5%,97.9%,105%,104%,96.7%,104%
CCN1C[C@@H](C)n2c(c(O)c3c(=O)n(Cc4ccc(F)c(Cl)c4)nc(C(=O)NC)c32)C1=O,106%,20.2%,–,69.4%,15.1%,-4.84% (active),–,28.9%,–,–,9.18% (active),11%,31.6%,13.7%,-7.58% (active),21.6%,2.73% (active),12%,15.9%,40.4%
